Drawing on PubChem BioAssay (NCI), this text covers growth for 36 molecules.

Each structure is given as a SMILES string. This is part of a sample that, as a whole, favours compounds with a hit. Of some 83,000 tested, about 20% had one in any assay.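 96-well plates, one dose, 48 hours. Percent growth reported; active if below 10.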 A number with no mark means an inactive call. Calls of active or inactive are those of the source.

This assay has as its system T-47D breast. Nature of the assay: NCI-60 one-dose screen, 48 h (100 = growth as untreated, 0 = no growth, -100 = all killed). The conditions noted are these: 10 µM unless noted.
For the molecule `COc1cc(Cn2c(SCCC(=O)Nc3ccc(F)cc3)nc3ccccc3c2=O)cc(OC)c1OC`, the growth was 77.8%.

`O=C(O)c1cn(C2CC2)c2cc(N3CCN(S(=O)(=O)c4ccc(Cl)c(Cl)c4)CC3)c(F)cc2c1=O`: the growth is 16.3%.

Regarding `COc1cc(NCCCN=C(N)NC(N)=NC(C)C)c2ncccc2c1`, the growth was -2.75% (active).

Turning to `O=C(O)c1cccc([N+](=O)[O-])c1/C=C/c1ccccc1`, the growth was 95.2%.

Regarding `NC(CC(N)C(=O)O)C(=O)O` (stereo unspecified), the growth is 92.9%.

As for `O=C(O)c1ccc(-n2c(=O)c3ccccc3c3ccccc3c2=O)cc1`, the growth was 92.8%.

Turning to `COc1cc(Cn2c(SCC(=O)Nc3ccc(Cl)cc3)nc3ccccc3c2=O)cc(OC)c1OC`, the growth is 45.2%.

Consider `CN(C)c1ncc(-c2ccc(C(F)(F)F)cc2)c(NC2CCCCCC2)n1`, for which the growth is 35.1%.

Take `Nc1c(C(=O)Nc2ccccc2)sc2nc3c(cc12)CCCCC3`: the growth was 42.2%.

Turning to `CCn1cc(C(=O)O)c(=O)c2cc(F)c(N3CCN(S(=O)(=O)c4c(C)cc(C)cc4C)CC3)cc21`, the growth is 74.1%.

Consider `CCn1cc(C(=O)O)c(=O)c2cc(F)c(N3CCN(S(=O)(=O)c4ccc(Cl)cc4Cl)CC3)cc21`, for which the growth was 1.7% (active).

Regarding `COC12CC(=O)C(C(C)=O)=C(O)C1(C)c1c(O)c(C)c(O)c(C(C)=O)c1O2` (stereo unspecified), the growth was 81%.

As to `CCCC(C(=O)OCC)C(C)OC(=O)OCC` (stereo unspecified), the growth is 86.6%.

Consider `NC(=O)NC(=O)/C=C/C(=O)OCCCl`, for which the growth is 69%.

For `Cc1ccc(C2=NN(c3ccc(S(=O)(=O)NC(=O)NCc4ccccc4)cc3)C(c3ccc(N(C)C)cc3)C2)c(C)c1` (stereo unspecified), the growth is 47.3%.

With `COc1ccc(-c2cn[nH]c2-c2cc(OC)c3c(c2)OCO3)cc1`, the growth is 44%.

Take `CCCCCCCCCCCCNC(=S)N/N=C/c1ccc(Cl)c(Cl)c1`: the growth was 94.9%.

With `Oc1ccc(Cl)cc1-c1cc(-c2ccc(Cl)cc2)n[nH]1`, the growth is 30.9%.

As for `COc1cc(NC(=O)CSc2nc3ccc(C)cc3c(=O)n2-c2ccccc2)cc(OC)c1OC`, the growth was 81.7%.

As for `Clc1nc(-c2cccnc2)nc2sc3c(c12)CCCCCC3`, the growth is 95.4%.

Turning to `CCCCCCCCCCCCCCCCC(Br)C(=O)O` (stereo unspecified), the growth is 86.7%.

For `CCCCCC(=O)OCc1ccccc1`, the growth is 95.2%.

For `COc1ccc(S(=O)(=O)N2CCN(c3cc4c(cc3F)c(=O)c(C(=O)O)cn4C3CC3)CC2)c(OC)c1`, the growth is 75%.

Consider `COc1cc2nc(N3CCC[C@@H](NC4=CC(=O)c5ccccc5C4=O)C3)nc(N)c2cc1OC`, for which the growth was -40.9% (active).

With `COc1ccccc1CNCCCN1C(=O)c2ccc3c4c(ccc(c24)C1=O)C(=O)N(CCCNCCCCNCCCCN)C3=O`, the growth is -1.05% (active).

Turning to `Cc1cc(C)c(S(=O)(=O)N2CCN(c3cc4c(cc3F)c(=O)c(C(=O)O)cn4C3CC3)CC2)c(C)c1`, the growth is 62.9%.

Turning to `COc1ccc(NC(=O)CSc2nc3ccccc3c(=O)n2-c2ccccc2C(F)(F)F)c(OC)c1OC`, the growth is 95.1%.

For `CCN(CC)P(=O)(N(CC)CC)N(CCCSC/C=C(\C)CC/C=C(\C)CCC=C(C)C)CCCN1CCN(C)CC1`, the growth was 88.9%.

Turning to `COc1ccc(NC(=O)CSc2nc3ccc(Cl)cc3c(=O)n2-c2ccccc2C(F)(F)F)c(OC)c1OC`, the growth is 61.9%.

As to `O=S(=O)(O)CCl`, the growth was 97.2%.

On to `COc1ccc(OC)c(C(=O)c2oc3ccc(Br)cc3c2N)c1`, for which the growth was 37.9%.

On to `COc1cc(NCCN=C(N)NC(N)=NC(C)C)c2ncccc2c1`, for which the growth is -5.22% (active).

In the case of `CC(=O)Nc1nc(C(=O)N2N=C(C)/C(=C/c3cccs3)C2=O)cs1`, the growth is 100%.

Turning to `CC(C)[C@H](CO)Nc1nc(Nc2ccc(C(=O)NCCNS(=O)(=O)c3cccc4c(N(C)C)cccc34)c(Cl)c2)c2ncn(C(C)C)c2n1`, the growth was 20.6%.

For `CCn1cc(C(=O)O)c(=O)c2cc(F)c(N3CCN(S(=O)(=O)c4cccc5ccccc45)CC3)cc21`, the growth was 5.29% (active).

For `O=C1Nc2ccc(Br)cc2C1=N/C=c1\[nH]c(=O)/c(=C/c2ccc(Cl)cc2)s1`, the growth is 80%.
